Bioassay records as filed in PubChem BioAssay.
GPT2 inh: Primary qHTS assay for inhibitors of Glutamate pyruvate transaminase 2 (GPT2) | Alanine aminotransferase 2 (Homo sapiens), Q8TD30 | Recombinant GPT2, coupled pyruvate oxidase/HRP Amplex Red fluorescence | Potency, µM (highest dose often 57.7 µM), for inactives: at the top dose activity change, negative = inhibition, usual class: inhibitors | 0.25% of 100,000 active | AID 1671188, 2021; also: % is scaled to controls: 0 for no effect and ±100 for the full control effect; nearly all actives have a fitted effect of over 60% in size
Target sequence (Q8TD30 whole entry, looked up): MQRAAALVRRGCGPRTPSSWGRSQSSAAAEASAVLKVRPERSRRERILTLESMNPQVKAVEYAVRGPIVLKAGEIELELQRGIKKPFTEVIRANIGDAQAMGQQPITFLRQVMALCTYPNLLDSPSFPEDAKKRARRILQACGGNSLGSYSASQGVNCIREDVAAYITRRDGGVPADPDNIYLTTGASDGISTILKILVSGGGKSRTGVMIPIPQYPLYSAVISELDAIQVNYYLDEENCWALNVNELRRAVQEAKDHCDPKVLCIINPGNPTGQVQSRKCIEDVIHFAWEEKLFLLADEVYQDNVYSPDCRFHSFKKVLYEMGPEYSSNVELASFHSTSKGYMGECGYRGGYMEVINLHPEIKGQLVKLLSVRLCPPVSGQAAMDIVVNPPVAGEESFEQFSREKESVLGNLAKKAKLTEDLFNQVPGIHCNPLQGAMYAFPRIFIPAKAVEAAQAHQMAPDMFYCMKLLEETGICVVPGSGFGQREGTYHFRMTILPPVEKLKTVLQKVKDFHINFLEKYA
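Fluorescence read-out: pyruvate from GPT2 turnover coupled to pyruvate oxidase, HRP and Amplex Red (0.2mM ThPP, 0.2U/mL PO and HRP, 50uM Amplex final). Substrates 250uM a-KG, 2mM L-alanine; enzyme 10ng/uL; 30 min RT.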
HEK cytotox: Cytotoxic Profiling in HEK 293 Cell Line of Diverse Libraries Using Quantitative High-Throughput Screening; HEK 293 viability, ATP luminescence (CellTiter-Glo), 48-72 h; Potency, µM (highest dose often 115 µM), for the others: at the top dose activity change, negative = cytotoxicity, usual class: inhibitors; 6.6% of 94,000 active; AID 1345083, 2018; also: % is scaled to controls: 0 for no effect and ±100 for the full control effect; nearly all actives have a fitted effect of over 60% in size
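ATP-coupled CellTiter-Glo luminescence served as viability read-out, recorded 10 min after reagent addition at room temperature. HEK 293 cells, 250 cells/well, had been incubated with pintool-transferred compound for 48 or 72 hr at 37 degree Celsius.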
FLuc inh-1: Firefly luciferase inhibition profiling of diverse chemical library using quantitative high-throughput screening; Luciferin 4-monooxygenase (Photinus pyralis), P08659; purified P. pyralis luciferase, luminescence, biochemical; Potency, µM (top dose mostly 115 µM), usual class: inhibitors; 2.5% of 76,000 active; AID 1347043, 2019; also: % is scaled to controls: 0 for no effect and ±100 for the full control effect; nearly all actives have a fitted effect of over 65% in size
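Biochemical qHTS: compound (6-point titration) added to 10uM D-luciferin plus 10uM ATP in Tris acetate pH 7.5 buffer with Mg, Tween-20 and BSA, then purified enzyme at 10nM; light output imaged.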
hNpr1 antagonist: Natriuretic polypeptide receptor (hNpr1) antagonism - Primary qHTS; Atrial natriuretic peptide receptor 1 (Homo sapiens), P16066; 1.6% of 76,000 active; HEK293 hNpr1 GloSensor cGMP, ANP-stimulated luminescence; AID 1347048, 2019; Potency, µM (doses to about 46.3 µM), inactives show top-dose activity change, negative = inhibition, hits mostly inhibitors; calls by dose curve; also: % is scaled to controls: 0 for no effect and ±100 for the full control effect; nearly all actives have a fitted effect of over 60% in size
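Compound pre-incubated 30 min at room temperature on GloSensor-loaded HEK293 cells stably carrying hNpr1 and the pGS-40F cGMP biosensor. Stimulation uses hNppA at 0.1 nM final; luminescence is taken at baseline and 20 min post-agonist.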
3T3 cytotox: Cytotoxic Profiling in NIH 3T3 Cell Line of Diverse Libraries Using Quantitative High-Throughput Screening; NIH 3T3 viability, CellTiter-Glo ATP luminescence, 48-72 h; Potency, µM (top dose mostly 96.7 µM), without a hit: at the highest dose activity change, negative = cytotoxicity, actives largely listed as inhibitors; 4.3% of 94,000 active; also: % is scaled to controls: 0 for no effect and ±100 for the full control effect; nearly all actives have a fitted effect of over 55% in size
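NIH 3T3 cells at 400 cells/well received 23 nL of compound by pintool and were incubated 48 or 72 h at 37 °C. Viability was read as ATP-coupled CellTiter-Glo luminescence.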
FLuc SDR no ATP: Firefly luciferase (FLuc-C-HiBiT) SDR gain of signal screen - without ATP. shares compounds with FLuc inh-1. Purified FLuc-C-HiBiT, Nano-Glo HiBiT luminescence, no ATP. 7.8% of 1,300 active. AID 1963318, 2024. Potency, µM (top dose mostly 32.7 µM), without a hit: at the highest dose activation (signal gain), usual class: activators; also: nearly all actives have a fitted effect of over 55% in size
FLuc SDR ATP: Firefly luciferase (FLuc-C-HiBiT) SDR gain of signal screen - plus ATP; shares compounds with FLuc inh-1; AID 1963319, 2024; Potency, µM (top dose mostly 32.7 µM), for the others: at the highest dose activation (gain of signal), actives largely listed as activators; 8.7% of 1,300 active; purified FLuc-C-HiBiT + ATP, HiBiT complementation luminescence;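 also: signal reports ligand binding via conformational change of the enzyme rather than luciferase catalysis; % of control where 0% means no effect; nearly all actives have a fitted effect of over 55% in size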
FLuc inh-2: Firefly luciferase (FLuc-C-HiBiT) enzymatic inhibition screen - Functional assay. shares compounds with FLuc inh-1. purified FLuc-C-HiBiT enzyme, luciferin luminescence. Potency, µM (series often up to 32.7 µM), inactives show at the top dose activity change, negative = inhibition, most hits filed as inhibitors. 42% of 1,300 active. AID 1963320, 2024; also: % is scaled to controls: 0 for no effect and ±100 for the full control effect; nearly all actives have a fitted effect of over 70% in size
The depositor's hits bear a star; i = inactive; ? = inconclusive; . = not tested or not shown; [ ] = another dose, or the depositor's remark. A selection: hits, their analogues and other compounds. The true share with any hit is near 10%. Unless noted, calls follow the shape of the dose curve; as a rule, active = well fitted curve in the direction sought with a large enough effect; inconclusive = small, poorly fitted or top-dose-only effect, or another doubt; inactive = no such curve, though single readings can be large; an effect the other way counts as inactive or inconclusive. Potency is read from the fitted curve at half-maximal effect.

SMILES	GPT2 inh	HEK cytotox	FLuc inh-1	hNpr1 antagonist	3T3 cytotox	FLuc SDR no ATP	FLuc SDR ATP	FLuc inh-2
O=C(Nc1ccc(F)cc1)c1cc2cccnn2n1	i	?	14.1µM*	4.0%[70.6 µM]	?	25.2%[49.3 µM]	18.8%[49.3 µM]	?
CN1CCC(OC2CCN(C(=O)c3cnn(C)c3)CC2)CC1	-11.3%	2.3%	i	-8.9%	2.2%	.	.	.
Cc1ccc(OCC(=O)Nc2cccc(C(=O)OCc3cc(=O)n4nc(C)sc4n3)c2)cc1	.	.	.	.	.	20.1%	?	?
COc1ccc(CCC(=O)N2CCC3(CC2)CC(OCC2CC2)CCO3)cc1 (centres undefined)	-7.8%	-26.3%	i	-20.1%	-26.6%	.	.	.
COc1ccccc1CN1CCCC(c2nn(-c3ccc(Cl)cc3)c(=O)[nH]2)C1 (centres undefined)	i	?	i	21.2%	?	.	.	.
COc1ccc(-c2cc(N3CCCC(NC(=O)c4ccc(C)s4)C3)n[nH]2)cc1 (centres undefined)	-18.7%	?	28.2µM*	-14.3%	?	.	.	.
CC/C=C\CCc1c(-c2ccccc2)ncn1CCN1CCN(C)CC1	?	?	i	-2.2%	?	.	.	.
CCCc1noc(-c2cn(C3CCN(C(=O)c4ccccc4)CC3)nn2)n1	-9.7%	-4.8%	i	-10.0%	?	.	.	.
CCN1c2cc(C(=O)Nc3ccc4c(c3)OCCO4)ccc2C(=O)N2CCCCC21 (centres undefined)	i	?	11.2µM*	-12.0%	25.1µM*	24.1%	?	9.89µM*
COc1ccc(CC(=O)Nc2ccc(-c3nc4ccccc4s3)cc2Cl)cc1OC	.	.	.	.	.	15.5%	10.8%	-19.2%
COc1cccc(C(=O)Nc2ccc(-c3nc4ccccc4s3)cc2Cl)c1	.	.	.	.	.	14.1%	8.6%	-1.1%
CSCC(=O)N[C@H]1CCN2C(=O)c3cc(/C=C/c4ccccc4)ccc3NC(=O)[C@H]12	-16.0%[88.5 µM]	?	11.2µM*	2.4%[70.6 µM]	-25.7%[174 µM]	17.3%[49.3 µM]	10.2%[49.3 µM]	?
COc1ccc(CCNC(=O)C2CCCN(c3nc4c(C)cc(C)cc4s3)C2)cc1OC (centres undefined)	.	.	.	.	.	17.4%	19.7%	?
Cc1nc(Nc2ccc(F)cc2)nc(N2CCc3ccccc3C2C)c1C (centres undefined)	1.0%	.	.	.	.	.	.	.
CCS(=O)(=O)c1cccc(C(=O)Nc2ccc(-c3nc4ccccc4s3)c(O)c2)c1	.	.	.	.	.	4.1%	4.2%	?
CN(C)C(=O)Cc1ccccc1-n1ccnc1-c1cc2n(n1)CCCNC2	-10.2%	-3.3%	i	5.2%	i	.	.	.
COc1ccc(CNC(=O)C2CCCN2c2nccc(Nc3ccc(C)cc3)n2)cc1 (centres undefined)	i	?	.	.	?	.	.	.
C[C@@H]1CN(c2nc(-c3ccccc3)no2)CC[C@@]1(O)C1CCC1	1.5%	?	0.355µM*	5.62µM*	?	?	?	1.76µM*
CCOc1cccc(-c2nc(C3CCOC3)no2)c1 (centres undefined)	3.6%	i	12.6µM*	0.7%	0.8%	13.0%	10.9%	-2.7%
Cn1c(C(=O)NCCc2ccccn2)nc2nc(-c3ccccc3)c(Cl)cc21	i	?	44.7µM*	-22.5%[70.6 µM]	?	.	.	.
FC(F)(F)c1ccc(-c2cnc([C@@H]3COCCN3Cc3ccccn3)[nH]2)cc1	-13.3%[88.5 µM]	56.2µM*	i	-5.9%[70.6 µM]	39.8µM*	.	.	.
COc1ccccc1-c1noc(-c2ccc(N3CCN(C)CC3)c([N+](=O)[O-])c2)n1	.	.	.	.	.	?	?	4.95µM*
CC(C)CCN1CCCC2(COc3ccccc3C(=O)N2)C1 (centres undefined)	i	?	i	4.1%[70.6 µM]	?	.	.	.
O=C(O)c1ccc(-c2noc(-c3cccc(C(F)(F)F)c3)n2)cc1	.	.	.	.	.	11.7%	19.8%	?
O=C(Nc1ccc(-c2nc3ccccc3s2)c(O)c1)c1ccccc1F	.	.	.	.	.	13.9%	11.1%	-15.7%
SMILES	GPT2 inh	HEK cytotox	FLuc inh-1	hNpr1 antagonist	3T3 cytotox	FLuc SDR no ATP	FLuc SDR ATP	FLuc inh-2
O=C(O)c1cccc(-c2noc(-c3ccc(Cl)cc3)n2)c1	.	.	.	.	.	2.79µM*	0.005µM*	0.0022µM*
Clc1cccc(-c2ncc[nH]2)c1	-21.9%[88.5 µM]	2.6%[230 µM]	.	.	-10.3%[174 µM]	.	.	.
CCc1nc(-c2ccc(OC3CCN(C(=O)Cc4ccccc4F)C3)cc2)no1 (centres undefined)	-5.1%	?	.	.	?	.	.	.
CCS(=O)(=O)N1C[C@@H](COC)[C@H](c2nc(C)no2)C1	-1.3%	i	i	2.6%	i	.	.	.
CCc1cccc(NCc2ccccc2-c2nnc(-c3ccccc3Cl)o2)c1	.	.	.	.	.	12.1%	11.3%	-3.6%
Cc1ccc(NC(=O)C2CCN(C(=O)c3ncn4c3COC(c3ccccc3)C4)CC2)cc1 (centres undefined)	i	9.0%	2µM*	-23.1%	-9.4%	11.6%	1.57µM*	1.76µM*
O=C(O[C@H]1[C@@H]2C=CO[C@@H](O[C@@H]3O[C@H](CO)[C@@H](O)[C@H](O)[C@H]3O)[C@@H]2[C@@]2(CO)O[C@@H]12)c1ccc(O)cc1	i	.	.	.	.	.	.	.
COc1cccc(CN2Cc3cc(NC(=O)c4cccc(F)c4)ccc3OC(C)C2=O)c1OC (centres undefined)	-13.4%	?	i	-2.5%	-24.8%	.	.	.
CC1=C[C@@H](CNC(=O)CCC(=O)O)[C@H](C(C)C)C[C@H]1Cc1nc2c(C)cccc2[nH]1	2.0%[88.5 µM]	?	i	-1.8%[70.6 µM]	-1.8%[174 µM]	.	.	.
COc1ccccc1-c1[nH]nc2ncc(C(=O)NCCN3CCOCC3)nc12	?	-18.8%[172 µM]	i	-1.0%[70.6 µM]	?	.	.	.
Clc1cccc(-n2ncc3c(N4CCC(Cc5ccccc5)CC4)ncnc32)c1	.	.	.	.	.	10.4%	7.4%	-3.6%
